# From PubChem BioAssay (NCI)
# Several values for one entry are separate records, joined by “and”; a condition that tells them apart may be missing. Equal values may be shown once. The panel holds about 83,000 compounds, 20% with a hit somewhere; the sample as a whole holds those more often.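 The endpoint reported here, percent growth, reads 100 for growth as untreated, 0 for no net growth and -100 for all cells dead.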 Values without a mark were called inactive. Activity calls are given as the source filed them. How the source made its calls: active means growth percent below 10; inactive means the rest.
# Test system: MDA-MB-468 breast
# Assay: NCI-60 one-dose screen, 48 h (100 = growth as untreated, 0 = no growth, -100 = all killed)
# Details: 10 µM unless noted
row,SMILES,growth
1,CCN(CC)CCCNc1ccc(C)c2sc3ccccc3c(=O)c12,-34.8% (active)
2,CC(=O)N1CC(Nc2ccc(OC(F)(F)F)cc2)=CC1=O,13.8%
3,CC1(C)OC(=O)C(=Cc2cccc(Br)c2)C(=O)O1,111%
4,O=C1c2ccc3c4c(ccc(c24)C(=O)N1CCCCO)C(=O)N(CCCCO)C3=O,-29.2% (active)
5,N#CCCN1C(=O)CCC1C(=O)O (stereo not given),103%
6,COc1nc2ccc(C)cc2cc1-c1nc2c(cnn2-c2ccc(Br)cc2)c(=O)[nH]1,29.5%
7,COc1c(O)cc2oc3cc(O)c(CC=C(C)C)c(O)c3c(=O)c2c1C/C=C(\C)CCC=C(C)C,82.1%
8,Clc1ccc2[nH]c3c(NCCCN4CCOCC4)ncnc3c2c1,33.7%
9,CN(C)[C@@H]1C(=O)C(C(=O)NCc2nc3[nH]cnc(=S)c3[nH]2)=C(O)[C@@]2(O)C(=O)C3=C(O)c4c(O)cccc4[C@@](C)(O)[C@H]3C[C@@H]12,81.2%
10,O=C(Cn1c[n+](CC(=O)c2ccc([N+](=O)[O-])cc2)c2ccccc21)Nc1cccc2cccnc12,9.02% (active)
11,COc1ccccc1/C(C)=N/NC(=O)CSc1nc2ccccc2c(=O)n1Cc1ccc(S(N)(=O)=O)cc1,98.8%
12,COc1cc(/C=C2\CN(C)C/C(=C\c3cc(CN4CCOCC4)c(O)c(OC)c3)C2=O)cc(CN2CCOCC2)c1O,38.8%
13,O=C(NCCNc1nccc(-c2c(-c3cccc(O)c3)nc3sccn23)n1)c1cc(N2CCOCC2)cc(C(F)(F)F)c1,94.8%
14,COc1cc(OC)cc(-c2ccc(-c3ccc(C(=N)N)cc3)s2)c1,-81.3% (active)
15,c1ccc(-c2n(Cc3ccc4ccccc4n3)cc[n+]2Cc2ccc3ccccc3c2)cc1,-33.5% (active)
16,C#C[C@]1(O)CC[C@H]2[C@@H]3CC=C4c5sc(NCc6ccccc6)nc5CC[C@]4(C)[C@H]3CC[C@@]21C,45.4%
17,CCOC(=O)CNC(=O)CCCCSc1ncnc2nc[nH]c12,95.4%
18,Cc1cccc2c1S/C(=C/c1ccc([N+](=O)[O-])cc1)C2=O,112%
19,COCCOC(=O)NC(=O)Nc1ccc(/C(=N/O)c2ccc(Cl)cc2)cc1,19.8%
20,COc1cc(-c2nn(-c3cccc(NC(=O)c4ccccc4)c3)cc2-c2ccncc2)ccc1Cl,-19.7% (active)

row,SMILES,growth
1,CCN(CCCNc1cc2c(c(N)c1S(=O)(=O)O)C(=O)c1ccccc1C2=O)c1ccccc1,89%
2,COc1ccc(C(=NN=C(N)N)c2ccc(OC)cc2)cc1,-17.7% (active)
3,CSc1ccc(N2C(=N)C(=S)N(c3ccc(C)cc3)C2=O)cc1,121%
4,CN(C)CCN1C(=O)c2cccc3c(/C=C/CN4C(=O)c5cccc6cccc(c56)C4=O)ccc(c23)C1=O,88.9%
5,Cn1ccnc1C(=O)/C=C/c1ccc(C(=O)Nc2ccc(NC(=O)CCNC(=O)c3csc(Br)n3)cc2)cc1,48.4%
6,COc1ccc2[nH]c3nc4cnccc4cc3c2c1,117%
7,FC(F)(F)c1ccc(-c2cn3nc(-c4c[nH]c5ccc(Br)cc45)sc3n2)cc1,103%
8,O=c1[nH]c(Cl)nc2c1cnn2-c1ccccc1,101%
9,COc1cnc2c(c1)C(=O)c1c-2n(CCCNCC2CC2)c(=O)c2cc(F)ccc12,-38.4% (active)
10,O=C(O)CCCc1cnc2c3sccc3nc(SCc3c(Cl)cccc3Cl)n12,60.9%
11,COC(=O)c1cccc(NC2=C(Cl)C(=O)c3nc(C)ccc3C2=O)c1,-71.3% (active)
12,CC(=O)N1N=C(c2ccc(C(F)(F)F)cc2)CC1c1ccc2c(c1)OCO2 (stereo not given),93.8%
13,CCC(C)[C@H](NC(=O)NC(=O)NC(=O)CI)C(=O)OC (stereo not given in full),86.4%
14,O=C(NS(=O)(=O)c1ccccc1)n1cc(-c2ccncc2)c(-c2ccc(Cl)c(O)c2)n1,96.5%
15,C=C(C)[C@@H]1CC[C@]2(C)[C@H](CC=C3[C@@H]4CC(C)(C)CC[C@]4(C(=O)OC)CC[C@]32C)[C@@]1(C)CC/C(N)=N/O,-13% (active)
16,CO[C@@H](C)Cn1c(=O)n(C)c2cnc3ccc(-c4cncc(C(C)(C)O)c4)cc3c21,-45.9% (active)
17,O=C(O)c1cccc([N+](=O)[O-])c1,109%
18,N#Cc1ccc(/C=C/C(=O)c2ccccc2)cc1,43.5% and 48.9%
19,OCC(CO)(CCl)CCl,107%
20,Fc1ccc2c(-c3cncn3CCc3ccccc3)c[nH]c2c1,74.6%
